Legend:
[1] = target: T1, Casein kinase II (Homo sapiens) (UniProt P67870+P68400+P19784); details: at 1 µM
[2] = target: Casein kinase II subunit alpha' (Homo sapiens) (UniProt P19784); details: at 1 µM
[3] = target: Casein kinase II subunit alpha' (Homo sapiens) (UniProt P19784); details: at 10 µM
[4] = target: Dual specificity protein kinase CLK2 (Homo sapiens) (UniProt P49760); details: at 1 µM
[5] = target: Dual specificity protein kinase CLK2 (Homo sapiens) (UniProt P49760); details: at 10 µM
[6] = target: Dual specificity protein kinase CLK3 (Homo sapiens) (UniProt P49761); details: at 1 µM
[7] = target: Dual specificity protein kinase CLK3 (Homo sapiens) (UniProt P49761); details: at 10 µM
[8] = target: Calcium/calmodulin-dependent protein kinase type 1 (Homo sapiens) (UniProt Q14012); details: at 1 µM
[9] = target: Calcium/calmodulin-dependent protein kinase type 1 (Homo sapiens) (UniProt Q14012); details: at 10 µM
[10] = target: Calcium/calmodulin-dependent protein kinase type II subunit beta (Homo sapiens) (UniProt Q13554); details: at 1 µM
[11] = target: Calcium/calmodulin-dependent protein kinase type II subunit beta (Homo sapiens) (UniProt Q13554); details: at 10 µM
[12] = target: Calcium/calmodulin-dependent protein kinase type II subunit gamma (Homo sapiens) (UniProt Q13555); details: at 1 µM
[13] = target: Calcium/calmodulin-dependent protein kinase type II subunit gamma (Homo sapiens) (UniProt Q13555); details: at 10 µM
[14] = target: Calcium/calmodulin-dependent protein kinase type II subunit delta (Homo sapiens) (UniProt Q13557); details: at 1 µM
[15] = target: Calcium/calmodulin-dependent protein kinase type II subunit delta (Homo sapiens) (UniProt Q13557); details: at 10 µM
[16] = target: T2, Calcium/calmodulin-dependent protein kinase type IV (Homo sapiens) (UniProt Q16566); details: at 10 µM
T2 sequence (whole entry): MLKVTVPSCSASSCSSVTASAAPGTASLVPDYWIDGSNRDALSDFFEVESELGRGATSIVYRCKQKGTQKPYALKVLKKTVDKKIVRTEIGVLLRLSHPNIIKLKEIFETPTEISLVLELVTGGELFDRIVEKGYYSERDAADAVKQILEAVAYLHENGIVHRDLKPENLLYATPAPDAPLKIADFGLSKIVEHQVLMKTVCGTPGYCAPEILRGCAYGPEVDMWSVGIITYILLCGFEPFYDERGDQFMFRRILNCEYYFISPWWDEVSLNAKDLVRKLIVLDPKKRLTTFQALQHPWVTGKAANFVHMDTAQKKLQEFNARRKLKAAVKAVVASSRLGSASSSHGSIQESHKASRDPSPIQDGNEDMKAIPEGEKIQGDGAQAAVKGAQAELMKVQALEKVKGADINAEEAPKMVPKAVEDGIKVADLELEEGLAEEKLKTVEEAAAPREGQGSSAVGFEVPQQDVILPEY

[17] = target: T2, Calcium/calmodulin-dependent protein kinase type IV (Homo sapiens); details: at 1 µM
[18] = target: T1, Casein kinase II (Homo sapiens); details: at 10 µM
[19] = target: Tyrosine-protein kinase CSK (Homo sapiens) (UniProt P41240); details: at 1 µM
[20] = target: Tyrosine-protein kinase CSK (Homo sapiens) (UniProt P41240); details: at 10 µM

Dual specificity protein kinase CLK3 (Homo sapiens), sequence (P49761 whole entry, looked up): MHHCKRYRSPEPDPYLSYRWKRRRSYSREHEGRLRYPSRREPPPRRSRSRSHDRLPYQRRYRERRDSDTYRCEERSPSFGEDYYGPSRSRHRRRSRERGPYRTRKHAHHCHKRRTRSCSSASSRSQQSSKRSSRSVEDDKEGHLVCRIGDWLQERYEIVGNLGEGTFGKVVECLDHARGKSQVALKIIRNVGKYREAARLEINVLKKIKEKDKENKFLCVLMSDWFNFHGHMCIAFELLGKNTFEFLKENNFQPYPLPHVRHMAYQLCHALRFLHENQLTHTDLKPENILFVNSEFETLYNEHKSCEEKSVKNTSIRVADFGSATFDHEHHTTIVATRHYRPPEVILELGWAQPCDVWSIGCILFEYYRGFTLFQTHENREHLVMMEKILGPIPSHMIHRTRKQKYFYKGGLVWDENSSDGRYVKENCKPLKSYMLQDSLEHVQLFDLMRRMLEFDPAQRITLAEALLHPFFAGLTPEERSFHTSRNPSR
Tyrosine-protein kinase CSK (Homo sapiens), sequence (P41240 2-450 limits assumed): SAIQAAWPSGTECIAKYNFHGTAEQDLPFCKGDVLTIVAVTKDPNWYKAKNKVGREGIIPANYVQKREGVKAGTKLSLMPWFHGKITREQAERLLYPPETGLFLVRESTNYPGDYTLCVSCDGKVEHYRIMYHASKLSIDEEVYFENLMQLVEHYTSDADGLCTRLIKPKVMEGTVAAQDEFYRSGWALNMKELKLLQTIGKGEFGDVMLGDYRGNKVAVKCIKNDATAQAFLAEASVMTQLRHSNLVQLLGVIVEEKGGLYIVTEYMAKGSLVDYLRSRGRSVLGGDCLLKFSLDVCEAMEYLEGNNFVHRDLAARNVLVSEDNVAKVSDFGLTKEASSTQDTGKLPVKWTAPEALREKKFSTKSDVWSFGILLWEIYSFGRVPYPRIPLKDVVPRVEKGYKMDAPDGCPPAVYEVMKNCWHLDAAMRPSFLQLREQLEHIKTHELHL
Dual specificity protein kinase CLK2 (Homo sapiens), sequence (P49760 whole entry, looked up): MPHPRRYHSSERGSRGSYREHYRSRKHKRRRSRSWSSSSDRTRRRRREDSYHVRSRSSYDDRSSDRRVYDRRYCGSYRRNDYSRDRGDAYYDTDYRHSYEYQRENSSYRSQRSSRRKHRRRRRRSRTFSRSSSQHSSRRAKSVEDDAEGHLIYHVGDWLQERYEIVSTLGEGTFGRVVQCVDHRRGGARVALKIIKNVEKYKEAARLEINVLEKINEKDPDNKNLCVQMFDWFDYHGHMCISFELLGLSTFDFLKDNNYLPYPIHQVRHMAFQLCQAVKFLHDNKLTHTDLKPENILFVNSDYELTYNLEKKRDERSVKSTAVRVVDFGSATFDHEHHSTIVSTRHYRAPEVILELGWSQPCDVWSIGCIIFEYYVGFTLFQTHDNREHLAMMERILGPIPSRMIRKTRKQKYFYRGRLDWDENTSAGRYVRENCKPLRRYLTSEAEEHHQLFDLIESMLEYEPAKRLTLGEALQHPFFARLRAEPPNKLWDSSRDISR
Calcium/calmodulin-dependent protein kinase type II subunit delta (Homo sapiens), sequence (Q13557 whole entry): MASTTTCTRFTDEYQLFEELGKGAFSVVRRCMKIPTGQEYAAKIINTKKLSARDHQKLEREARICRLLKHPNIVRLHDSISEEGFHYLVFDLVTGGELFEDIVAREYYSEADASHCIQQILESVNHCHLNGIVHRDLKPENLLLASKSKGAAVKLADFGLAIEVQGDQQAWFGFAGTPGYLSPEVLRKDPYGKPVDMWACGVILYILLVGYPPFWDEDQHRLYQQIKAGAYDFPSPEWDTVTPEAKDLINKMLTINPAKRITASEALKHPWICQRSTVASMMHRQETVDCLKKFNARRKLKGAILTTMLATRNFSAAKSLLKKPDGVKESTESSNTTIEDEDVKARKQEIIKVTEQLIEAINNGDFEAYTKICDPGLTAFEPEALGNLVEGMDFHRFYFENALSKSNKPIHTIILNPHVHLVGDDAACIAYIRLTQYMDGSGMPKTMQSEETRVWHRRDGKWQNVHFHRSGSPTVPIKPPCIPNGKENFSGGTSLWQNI
Calcium/calmodulin-dependent protein kinase type II subunit gamma (Homo sapiens), sequence (Q13555 whole entry): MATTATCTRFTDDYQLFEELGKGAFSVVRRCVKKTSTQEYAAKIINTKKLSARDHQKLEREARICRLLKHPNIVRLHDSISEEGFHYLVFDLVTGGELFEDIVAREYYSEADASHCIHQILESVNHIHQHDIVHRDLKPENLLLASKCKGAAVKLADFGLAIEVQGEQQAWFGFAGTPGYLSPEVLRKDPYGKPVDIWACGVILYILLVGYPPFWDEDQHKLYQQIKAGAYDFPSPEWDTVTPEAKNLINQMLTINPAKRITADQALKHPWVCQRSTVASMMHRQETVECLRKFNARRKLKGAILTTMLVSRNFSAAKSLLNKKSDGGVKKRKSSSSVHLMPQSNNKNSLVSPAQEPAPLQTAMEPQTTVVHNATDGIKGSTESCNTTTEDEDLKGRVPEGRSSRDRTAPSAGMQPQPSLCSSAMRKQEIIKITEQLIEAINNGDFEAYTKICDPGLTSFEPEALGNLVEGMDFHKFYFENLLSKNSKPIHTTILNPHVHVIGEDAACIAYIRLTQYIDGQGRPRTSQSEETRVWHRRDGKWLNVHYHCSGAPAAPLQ
Calcium/calmodulin-dependent protein kinase type II subunit beta (Homo sapiens), sequence (Q13554 whole entry): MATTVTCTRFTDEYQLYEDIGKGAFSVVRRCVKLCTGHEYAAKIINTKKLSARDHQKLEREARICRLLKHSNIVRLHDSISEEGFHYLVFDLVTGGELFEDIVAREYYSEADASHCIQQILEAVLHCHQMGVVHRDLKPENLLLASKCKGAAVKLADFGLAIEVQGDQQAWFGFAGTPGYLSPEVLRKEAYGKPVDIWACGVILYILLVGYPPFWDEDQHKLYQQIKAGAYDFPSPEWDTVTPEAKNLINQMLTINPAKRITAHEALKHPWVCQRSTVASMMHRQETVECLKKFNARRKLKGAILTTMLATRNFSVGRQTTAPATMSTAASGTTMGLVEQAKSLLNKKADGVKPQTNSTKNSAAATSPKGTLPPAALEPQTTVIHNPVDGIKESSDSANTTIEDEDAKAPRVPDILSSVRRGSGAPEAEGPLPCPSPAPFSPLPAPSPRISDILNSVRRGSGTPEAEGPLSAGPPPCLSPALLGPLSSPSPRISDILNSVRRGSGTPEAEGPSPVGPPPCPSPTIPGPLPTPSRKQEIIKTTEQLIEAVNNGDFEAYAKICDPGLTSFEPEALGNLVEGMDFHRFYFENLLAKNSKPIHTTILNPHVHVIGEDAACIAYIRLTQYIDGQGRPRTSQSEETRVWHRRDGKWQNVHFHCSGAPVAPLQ
Calcium/calmodulin-dependent protein kinase type 1 (Homo sapiens), sequence (Q14012 whole entry, looked up): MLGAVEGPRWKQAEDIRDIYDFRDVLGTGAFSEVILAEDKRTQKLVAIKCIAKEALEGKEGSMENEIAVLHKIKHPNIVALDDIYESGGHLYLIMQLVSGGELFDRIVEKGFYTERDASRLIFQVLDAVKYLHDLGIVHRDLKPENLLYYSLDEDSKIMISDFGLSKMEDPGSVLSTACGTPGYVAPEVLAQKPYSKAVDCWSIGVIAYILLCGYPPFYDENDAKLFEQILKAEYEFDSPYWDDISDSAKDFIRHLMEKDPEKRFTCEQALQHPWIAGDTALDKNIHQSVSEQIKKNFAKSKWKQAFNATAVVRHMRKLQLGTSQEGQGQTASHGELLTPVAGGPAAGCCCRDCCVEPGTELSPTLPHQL
T1 sequence (P19784 whole entry, looked up): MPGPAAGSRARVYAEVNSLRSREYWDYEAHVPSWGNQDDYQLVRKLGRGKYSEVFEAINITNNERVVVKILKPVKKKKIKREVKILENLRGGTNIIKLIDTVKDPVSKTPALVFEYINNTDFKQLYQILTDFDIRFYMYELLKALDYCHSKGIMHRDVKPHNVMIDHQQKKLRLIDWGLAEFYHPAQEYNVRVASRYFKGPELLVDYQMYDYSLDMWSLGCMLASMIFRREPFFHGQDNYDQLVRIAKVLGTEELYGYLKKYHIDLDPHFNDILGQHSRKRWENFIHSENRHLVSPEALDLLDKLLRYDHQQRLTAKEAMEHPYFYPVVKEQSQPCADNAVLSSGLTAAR
T1 sequence (P67870 whole entry, looked up): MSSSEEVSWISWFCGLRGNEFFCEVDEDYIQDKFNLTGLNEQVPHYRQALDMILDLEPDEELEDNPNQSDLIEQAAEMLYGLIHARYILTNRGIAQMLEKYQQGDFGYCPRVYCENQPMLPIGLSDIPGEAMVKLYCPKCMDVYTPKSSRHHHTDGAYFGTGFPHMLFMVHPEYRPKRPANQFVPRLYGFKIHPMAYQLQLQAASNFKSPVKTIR
T1 sequence (P68400 whole entry, looked up): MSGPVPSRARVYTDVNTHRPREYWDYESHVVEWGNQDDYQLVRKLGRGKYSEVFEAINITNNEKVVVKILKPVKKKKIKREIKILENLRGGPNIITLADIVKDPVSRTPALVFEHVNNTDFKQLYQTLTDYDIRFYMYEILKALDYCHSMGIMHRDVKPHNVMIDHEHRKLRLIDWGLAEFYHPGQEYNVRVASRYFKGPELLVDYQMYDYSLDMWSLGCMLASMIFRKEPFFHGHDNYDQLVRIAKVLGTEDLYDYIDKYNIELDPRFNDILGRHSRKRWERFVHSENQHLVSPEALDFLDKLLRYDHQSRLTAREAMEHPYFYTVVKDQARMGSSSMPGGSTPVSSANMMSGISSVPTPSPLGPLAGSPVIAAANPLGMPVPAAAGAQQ
Casein kinase II subunit alpha' (Homo sapiens), sequence (P19784 whole entry, looked up): as the sequence (P19784 whole entry, looked up) above

| Compound | residual activity [1] | residual activity [2] | residual activity [3] | residual activity [4] | residual activity [5] | residual activity [6] | residual activity [7] | residual activity [8] | residual activity [9] | residual activity [10] | residual activity [11] | residual activity [12] | residual activity [13] | residual activity [14] | residual activity [15] | residual activity [16] | residual activity [17] | residual activity [18] | residual activity [19] | residual activity [20] |
| --- | --- | --- | --- | --- | --- | --- | --- | --- | --- | --- | --- | --- | --- | --- | --- | --- | --- | --- | --- | --- |
| c1ccc(-c2n[nH]c3c2oc2ccccc23)cc1 | 86% | 119% | 94% | 91% | 80% | 86% | 14% | 115% | 136% | 87% | 36% | 81% | 25% | 79% | 22% | 90% | – | – | – | – |
| Cc1cncc2cccc(S(=O)(=O)N3CCCN(C(=O)CN)C[C@H]3C)c12 | – | 128% | 98% | – | – | 76% | 98% | 97% | 63% | 76% | 49% | 95% | 64% | 98% | 60% | 22% | 91% | – | – | – |
| C[C@@H](N)[C@H]1CC[C@H](C(=O)Nc2ccncc2)CC1 | – | 93% | – | 97% | 66% | 99% | 90% | 123% | 125% | – | – | 100% | 89% | 107% | 92% | 90% | 90% | 87% | 106% | 93% |
| O=[N+]([O-])c1ccc(-c2nc(-c3ccc(F)cc3)c(-c3ccncc3)[nH]2)cc1 | 100% | 114% | 114% | 122% | 107% | 89% | 87% | 113% | 81% | 102% | 92% | – | – | 113% | 99% | 92% | 101% | 108% | 108% | 105% |
| N#Cc1cnc2cnc(NCc3cccnc3)cc2c1Nc1ccc(F)c(Cl)c1 | – | – | 100% | – | – | 84% | 51% | 42% | 26% | -2% | 1% | 0% | -1% | -1% | 0% | 102% | 98% | – | 93% | 75% |
| Cn1nc2c3c(cccc31)C(=O)c1ccccc1-2 | 87% | 99% | 65% | 86% | 83% | 76% | 66% | 75% | 74% | 77% | 67% | 87% | 37% | 85% | 36% | 62% | 96% | 59% | 101% | 90% |
| Cc1cc(Nc2nc(-c3ccccc3)nc3ccccc23)n[nH]1 | 43% | 21% | -2% | 10% | 8% | 53% | 15% | 61% | 13% | – | 42% | 60% | 16% | 63% | 20% | 15% | 47% | -2% | 102% | – |
| c1ccc2c(-c3ccncc3)c[nH]c2c1 | 78% | – | 90% | 112% | 85% | 87% | 108% | 106% | 84% | 47% | 10% | 79% | 26% | – | 30% | 90% | – | 95% | – | – |
| COc1ccc(OC)c2c(=S)c3ccccc3[nH]c12 | 103% | 81% | 97% | 99% | 74% | 90% | 81% | 96% | 77% | 92% | 54% | 90% | 54% | 95% | 62% | 84% | 100% | 79% | 109% | 105% |
| COc1cc2ncnc(Nc3ccc(NC(=O)c4ccccc4)cc3)c2cc1OC | 98% | 110% | 107% | 107% | 82% | 83% | 39% | 99% | 41% | 102% | 94% | – | – | 108% | 91% | 95% | – | 111% | – | 92% |
| CCN(CC)C(=O)c1ccc(Nc2nc(OCC3CCCCC3)c3nc[nH]c3n2)cc1 | – | 101% | 75% | 25% | 6% | 65% | 20% | 70% | 19% | 98% | 51% | 102% | 51% | – | 49% | 28% | 82% | – | – | 44% |
| c1ccc(-c2n[nH]cc2-c2ccnc3ccccc23)nc1 | 104% | – | – | – | 86% | 86% | 132% | – | 83% | 96% | 68% | 94% | 69% | 96% | 80% | 78% | 139% | 105% | – | – |
| Cc1nc2cc3nc(-c4cccs4)cnc3cc2n1C | 102% | 130% | 92% | 114% | 63% | 99% | 53% | 109% | 107% | 100% | 93% | 103% | 84% | 106% | 85% | 101% | 129% | 104% | 110% | 109% |

From ChEMBL document CHEMBL2218924, “A broad activity screen in support of a chemogenomic map for kinase signalling research and drug discovery” (Biochem J, 2013)
